Reference: the supplement of paper PMC13094657
± gives the standard deviation of the averaged measurements.

Test system: MDA-MB-231
Assay: kynurenine production, fold change vs DMSO IFNg/TNF control; higher = more kynurenine produced (less inhibition)
Conditions: pre-treatment time: 18 h then 24 h IFNg/TNF
How it was run: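 MDA-MB-231 cells were seeded in 96-well plates at 7 × 10^4/well and, 24 h later, pre-treated for 18 h with each natural product in 0.1% DMSO. They were then stimulated for 24 h at 37°C with IFNγ (1 U/ml) and TNF (6.25 ng/ml). Supernatants were treated with trichloroacetic acid and p-dimethylaminobenzaldehyde and read at 492 nm against 0–100 μM standards. Kynurenine production is expressed as fold change over cytokine-stimulated vehicle wells on the same plate and, in the first screening round, averaged across duplicate plates.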

Structure (SMILES) | kynurenine production
OCC1=C[C@@H](O)[C@]2(O[C@@H]3O[C@H](CO)[C@@H](O)[C@H](O)[C@H]3O[C@@H]3O[C@H](CO)[C@@H](O)[C@H](O)[C@H]3O)C=CO[C@@H](O[C@@H]3O[C@H](CO)[C@@H](O)[C@H](O)[C@H]3O)[C@H]12 [Rehmannioside D] (compound dose: 10 uM) | 0.941 ± 0.072
CC(CCC(OC1OC(CO)C(O)C(O)C1OC1OC(CO)C(O)C(O)C1O)C(C)(C)O)C1CCC2(C)C3CC=C4C(CCC(O)C4(C)C)C3(C)C(O)CC12C (stereo not drawn) [Mogroside II-A] (compound dose: 10 uM) | 0.693 ± 0.08
CSC(=O)OCC1=C[C@H](O)[C@H]2C(C(=O)O)=CO[C@@H](O[C@@H]3O[C@@H](CO)[C@@H](O)[C@@H](O)[C@H]3O)[C@H]12 [Paederosidic acid] (compound dose: 10 uM) | 1.07 ± 0.07
